Assay outcomes from PubChem.
DRD3 agonist = agonists of human D3 dopamine receptor. D3R DiscoveRx beta-arrestin cells, luminescence, 90 min. max activation, %. hit rate 0.58% among 410,000. AID 652048; in the data active = max activation above about 30%; note: 0% is about no effect
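Cells at 1500/well, incubated overnight, then treated with pinned compounds (dopamine as control) for 90 min at 37 degrees C. DiscoveRx reagent added for 30 - 60 minutes at room temperature; luminescence read.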
D1 PAM = human D1 dopamine receptor positive modulation. P21728. HEK293 TREx D1 cells, calcium flux, dopamine EC20 potentiation. potentiation, % at 10 µM. hit rate 0.036% among 360,000; in the data active = potentiation above about 30%; note: 0% is about no effect
Target sequence (P21728 whole entry, looked up): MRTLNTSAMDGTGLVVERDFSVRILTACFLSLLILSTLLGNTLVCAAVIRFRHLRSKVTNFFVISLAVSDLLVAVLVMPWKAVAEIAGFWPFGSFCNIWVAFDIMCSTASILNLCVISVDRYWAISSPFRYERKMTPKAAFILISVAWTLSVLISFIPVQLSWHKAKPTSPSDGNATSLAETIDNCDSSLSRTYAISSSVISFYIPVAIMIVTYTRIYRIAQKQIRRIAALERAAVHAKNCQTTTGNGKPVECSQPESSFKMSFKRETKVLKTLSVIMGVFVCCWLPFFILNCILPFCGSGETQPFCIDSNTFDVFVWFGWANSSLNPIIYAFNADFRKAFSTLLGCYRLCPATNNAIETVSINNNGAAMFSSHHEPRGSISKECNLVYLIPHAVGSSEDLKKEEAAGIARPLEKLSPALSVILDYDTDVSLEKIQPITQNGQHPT
D1 antag = human D1 dopamine receptor antagonism. activity change, negative = inhibition, % at 10 µM. P21728. AID 504652. hit rate 3.2% among 360,000. HEK293 TREx D1 cells, calcium flux, dopamine EC80; active compounds read low; in the data active = activity change below about -30%; note: % is set by controls: 0 for no effect and ±100 for the full control effect
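Kinetic fluorescence of a calcium dye serves as the read-out. D1-expressing Hek293 Trex cells, induced overnight at 30 C, are exposed to compound for 180 s before an EC80 dopamine addition, then read 180 s further.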
D3 antag = blocks the human D3 dopamine receptor; P35462; D3R cells, DiscoveRx beta-arrestin luminescence, antagonist mode; active compounds read low; max response, negative = inhibition, %; hit rate 2.5% among 360,000; AID 652054; in the data active = max response below about -50%; inconclusive = no clear call, values can overlap the other calls; note: % is set by controls: 0 for no effect and ±100 for the full control effect
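Cells plated overnight at 1500 cells/well, then exposed to library compounds with dopamine controls for 90 minutes at 37 degrees C. DiscoveRx reagent added for 30–60 minutes at room temperature; luminescence read, quantitative HTS format.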
D1 ag = human D1 receptor agonism; P21728; HEK293 T-REx D1 cells, calcium flux, agonist mode; activation, % at 2 µM; hit rate 1% among 360,000; in the data active = activation above about 30%; note: 0% is about no effect
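Tetracycline-induced HEK293 TREx D1 cells, force-coupled to calcium signalling, were dye-loaded with a no-wash calcium kit. Compound was pin-added after a 10 s baseline. Fluorescence was read kinetically at 1 cycle/s for 180 s, with calcium rises flagged as agonism.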
Active calls of the source: *; u = inconclusive; x = no result given. Shown are actives, neighbours in structure and some others; about 6% of the full set was active somewhere.

SMILES | DRD3 agonist | D1 PAM | D1 antag | D3 antag | D1 ag
O=C(COc1cc(Cl)c(Cl)cc1Cl)Nc1ccncc1 | -7 | 5 | -30* | -20 | -1
COCCN1CCN(Cc2nc(C3(c4ccc(C)cc4)CCCC3)no2)CC1 | -15 | 4 | 6 | -54* | 0
Cn1c(CNC(=O)CSc2nc(-c3ccccc3F)nc3cc(=O)[nH]n23)nc2ccccc21 | 5 | -4 | -58* | x | 0
COc1cc(NC(=O)c2cc3c(=O)oc4ccc(C)cc4c3s2)cc(OC)c1OC | -2 | -3 | 13 | x | 0
O=C(Nc1nc2n(n1)C(c1ccc(Cl)cc1)C=C(c1ccccc1)N2)c1ccco1 (centres undefined) | 3 | 0 | 2 | x | 1
CCN(CC)c1ccc2cc(C#N)c(=O)oc2c1 | 6 | -3 | -6 | -1 | 32*
COc1cc(/C=N/NC(=O)CNC(=O)c2ccco2)ccc1O | -5 | -2 | -48* | -14 | 4
NS(=O)(=O)c1ccc(N=Nc2ccc(=O)[nH]c2O)cc1 | -16 | 1 | 8 | -102* | 0
CCCNC(=O)C1(C)CCN(CCC(=O)c2ccc(Br)cc2)C1 (centres undefined) | -8 | x | x | -19 | x
Cc1ccccc1Cn1c(C)c(CNCCCc2ccccc2)c(C(=O)O)c1C | -2 | -2 | -4 | x | 0
CCOCCCN(C)C1CCN(C(=O)c2oc3ccccc3c2NC(=O)COc2ccc(F)cc2)CC1 | -16 | -1 | 0 | -8 | 3
O=C(CN(Cc1ccco1)C(=O)CNS(=O)(=O)c1ccc(Cl)cc1)NCc1ccco1 | -7 | -1 | -52* | 12 | 0
Cc1nc(SCC(=O)N(CC(C)C)C2CCS(=O)(=O)C2)c2c(C)c(C)sc2n1 (centres undefined) | 0 | -5 | 5 | 55 | 0
O=C(NC1CCN(Cc2ccc3ccccc3c2)CC1)c1ccccc1 | -19 | -7 | 2 | -74* | 16
Fc1ccccc1NC(=S)N(CCN1CCCCCC1)Cc1cccs1 | -6 | -11 | -32* | 16 | 5
O=S(=O)(CCNCc1ccccc1)NC1CCCCC1 | -41 | x | x | -50* | x
COc1ccc(C)cc1NC(=O)Nc1nnc(N2CCCCC2)s1 | 3 | -2 | -4 | x | 9
CSc1ccc(CCNC(=O)C(C)n2c(C)c3cnn(-c4ccccc4)c(=O)c3c2C)cc1 (centres undefined) | -17 | 0 | 7 | x | -3
Cc1cc2c(s1)c1cnn(Cc3ccc(F)c(F)c3)c(=O)c1n2C | x | 4 | 1 | x | -1
CCOc1ccc(CCNC(=O)c2cnc3c(-c4ccc(F)cc4)c(C)nn3c2C)cc1OCC | -18 | -4 | 13 | x | 3
Cc1ccc2cccc(S(=O)(=O)Nc3c(C)n(C)n(-c4ccccc4)c3=O)c2n1 | -14 | -1 | -5 | 11 | 4
CCOc1ccc(OCCNC2CCCC2)cc1 | -3 | -11 | 1 | -60* | 4
O=C(O)c1ccc(Nc2ccc([N+](=O)[O-])c3nonc23)cc1 | -18 | -2 | -8 | -77* | 4
N#Cc1cccc(NC(=O)Cn2c3[n+](c4ccc(C(F)(F)F)cc42)CCCCC3)c1 | -52 | -2 | -6 | -74* | 1
CC1(c2cccc(Br)c2)NC(=O)N(CC(=O)Nc2ccc(F)cc2)C1=O (centres undefined) | 5 | -6 | -31* | 2 | 6
SMILES | DRD3 agonist | D1 PAM | D1 antag | D3 antag | D1 ag
c1ccc(-c2nnc(-c3ccccc3)nn2)cc1 | 1 | 1 | 2 | -5 | 2
Cc1ccc(NC(=O)CSc2ccc(-c3cccnc3)nn2)cc1 | -6 | -8 | 6 | 1 | 4
CCCCCOc1c(Cl)cc(C(=O)N(Cc2ccc(C)o2)C2CCS(=O)(=O)C2)cc1Cl (centres undefined) | 1 | -2 | 14 | x | 30*
CCc1ccc(NC(=O)NNC(=O)CCc2ccccc2)cc1 | -16 | -5 | -61* | -7 | 1
COc1ccc(-n2c(=O)c3c(c4cc(OC)ccc4n3C)n(Cc3ccc(F)cc3Cl)c2=O)cc1 | -10 | -2 | -18 | x | 1
O=C(N/N=C/C1CC=CCC1)c1ccc(Cl)cc1O (centres undefined) | -4 | -16 | -37* | 18 | 23
CN(C)S(=O)(=O)Oc1ccsc1C(=O)Nc1cccc(Cl)c1 | 3 | -2 | -42* | 5 | 0
CCOC(=O)c1c(C)oc2ccc(O)c(CN(C)C)c12 | -1 | -2 | 4 | -23 | 4
CCCCN(CCCC)C(=O)c1cc2c(=O)n3ccccc3nc2s1 | 2 | 6 | 8 | x | -1
Cc1ccc(Nc2nc3ccccc3n3nnnc23)cc1 | -13 | 7 | -10 | 13 | 8
COc1cc2c(cc1OC)C(COc1ccc3c(C)cc(=O)oc3c1)N(C(=O)c1ccccc1C)CC2 (centres undefined) | -4 | -1 | 1 | x | 3
CCC1CCCCN1c1nc(-c2cccc(OC)c2O)nc2ccccc12 (centres undefined) | 31* | 9 | 36 | 28 | 0
O=C(CS(=O)c1ccccc1[N+](=O)[O-])Oc1ccc(Br)cc1 (centres undefined) | 5 | -5 | -1 | 6 | 2
CCOC(=O)C1CCN(C(=O)c2c(C)nn(-c3ccc(F)cc3)c2-n2cccc2)CC1 | 2 | -2 | -8 | x | -1
C=C1CCC2C(C)(C)[C@H](O)CC[C@@]2(C)[C@@H]1COc1cc(=O)oc2ccccc12 (some centres undefined) | 19 | 2 | 4 | 32 | -1
COC(=O)c1scc(C)c1NC(=O)c1ccccc1F | 4 | -4 | -37* | -2 | 1
CCc1ccc(-n2c(=O)c3c(C)c(C(=O)N(C)C)sc3n(CC(=O)NCC3CCCO3)c2=O)cc1 (centres undefined) | 0 | 1 | 4 | 11 | 2
Cc1nc(N2CCOCC2)c2c(C(=O)NCCc3ccccc3)c(C)oc2n1 | -14 | -2 | 1 | x | 1
COc1ccc(OC)c(CN2CCN(CCCc3ccccc3)C(CCO)C2)c1 (centres undefined) | -26 | -4 | 21 | -87* | -3
Cc1ccc2[nH]c(=O)c3cc(C(=O)NC4CCC(C)CC4)sc3c2c1 (centres undefined) | 3 | -5 | -43* | x | 1
COc1ccccc1NS(=O)(=O)c1cccc(C(=O)NC2CCN(Cc3ccccc3)CC2)c1 | -24 | -7 | -37* | -95* | 18
COc1ccccc1N=c1scc(-c2ccc(S(=O)(=O)N3CCCC3)cc2)n1C | 17 | -1 | -34* | x | 21
O=C(NC(c1ccc(F)cc1)c1ccc2ccccc2n1)C1CCN(Cc2ccc3ccccc3n2)CC1 (centres undefined) | -15 | x | x | -53* | x
c1ccc(-c2cncnc2)cc1 | 16 | 2 | -32* | 20 | 2
Cc1ccc(S(=O)(=O)N2CCN(C(=O)C3CC3C)CC2)c(C)c1 (centres undefined) | 3 | -5 | -7 | -64* | 4
